Laboratory results taken from PubChem BioAssay (NCATS).
Records with an inconclusive call do not appear. Activity calls are given as the source filed them. Calls follow the shape of the full dose curve; tested in HEK293 reporter line.

Test: qHTS for Inhibitors of the Functional Ribonucleoprotein Complex (vRNP) of Lassa (LASV) Arenavirus: LASV Primary Screen - GLuc reporter signal (AID 1347082); also: nearly all actives have a fitted effect of over 60% in size
Conditions: LASV minigenome vRNP, Gaussia luciferase reporter; series mostly up to 57.5 µM; activity change, negative = inhibition: at the top concentration
% is scaled to controls: 0 for no effect and ±100 for the full control effect.

SMILES	activity change, negative = inhibition	Potency
O=C(O)[C@@H]1CSCN1	6.09% (inactive)	–
OC1(c2ccc(Cl)cc2)CCNCC1	-4.85% (inactive)	–
CC(C)(C)NC[C@H](O)COc1cccc2c1CCCC2=O	8.93% (inactive)	–
O=C1CC[C@@H](C(=O)O)N1	-6.57% (inactive)	–
CN[C@@H]1[C@H](O)[C@H](NC)[C@H]2O[C@@]3(O)C(=O)C[C@@H](C)O[C@H]3O[C@@H]2[C@H]1O	-2.54% (inactive)	–
O=S(=O)(O)c1ccc2nc(-c3ccccc3)[nH]c2c1	2.94% (inactive)	–
NC(CO)(CO)CO	-15.6% (inactive)	–
NCCS(=O)(=O)O	–	inactive
O=C(NCC(O)CO)c1c(I)c(C(=O)NCC(O)CO)c(I)c(N(CCO)C(=O)CO)c1I (stereo unspecified)	-2.7% (inactive)	–
Cc1nc([N+](=O)[O-])cn1-c1ccc([N+](=O)[O-])cc1	6.2% (inactive)	–
CC(=O)N[C@@H](CC(C)C)C(=O)O	6.44% (inactive)	–
CC(=O)OCC[N+](C)(C)C	–	inactive
CCN1CCC[C@H]1CNC(=O)c1c(OC)ccc(Br)c1OC	4.88% (inactive)	–
NS(=O)(=O)c1ccc(NC(=O)CCC(=O)O)cc1	-3.4% (inactive)	–
COC(=O)c1cc(Cl)ccc1NS(=O)(=O)C(F)(F)F	-6.31% (inactive)	–
CCC(Cc1c(I)cc(I)c(N)c1I)C(=O)O (stereo unspecified)	-6.71% (inactive)	–
Cn1nnc2c(C(N)=O)ncn2c1=O	–	inactive
CC(C)(C)NCC(O)COc1cccc2c1C[C@H](O)[C@H](O)C2 (stereo partly specified)	12.2% (inactive)	–
CCS(=O)(=O)CCn1c([N+](=O)[O-])cnc1C	-0.16% (inactive)	–

SMILES	activity change, negative = inhibition	Potency
COc1ccc2[nH]cc(CCNC(C)=O)c2c1	–	inactive
CC(=O)c1ccc(S(=O)(=O)NC(=O)NC2CCCCC2)cc1	–	inactive
C[C@@H](CN1CC(=O)NC(=O)C1)N1CC(=O)NC(=O)C1	–	inactive
CCCNC(C)C(=O)Nc1ccccc1C (stereo unspecified)	–	inactive
Cc1ccc(O)c2ncccc12	2.21% (inactive)	–
CC(C)=CCC[C@@](C)(O)[C@H]1CC=C(C)CC1	-0.305% (inactive)	–
CC1(C)O[C@@H]2C[C@H]3[C@@H]4C[C@H](F)C5=CC(=O)C=C[C@]5(C)[C@@]4(F)[C@@H](O)C[C@]3(C)[C@]2(C(=O)CO)O1	-2.53% (inactive)	–
Nc1cc(=O)[nH]c(N)n1	–	inactive
CN1C[C@@H]2C[C@H]1CN2c1cc2c(cc1F)c(=O)c(C(=O)O)cn2C1CC1	-9.49% [at 24.7 µM] (inactive)	–
NS(=O)(=O)c1cc(Cl)c(Cl)c(S(N)(=O)=O)c1	3.83% (inactive)	–
NC(=O)NS(=O)(=O)c1ccc(Cl)cc1	-3.4% (inactive)	–
O=C(N/N=C/c1ccccc1O)c1ccncc1	-24.5% (inactive)	–
c1ccc2c(c1)CCCC2C1=NCCN1 (stereo unspecified)	–	inactive
COP(=O)(OC)OC(c1ccc(Cl)cc1)P(=O)(OC)OC (stereo unspecified)	4.24% (inactive)	–
CN/C(=C\[N+](=O)[O-])NCCSCc1csc(CN(C)C)n1	10.4% (inactive)	–
CC1(C)S[C@@H]2[C@H](NC(=O)C(c3ccccc3)S(=O)(=O)O)C(=O)N2[C@H]1C(=O)O (stereo partly specified)	0.217% (inactive)	–
COCCCN1CCC(NC(=O)c2cc(Cl)c(N)c3c2OCC3)CC1	–	inactive
CC(=O)O[C@@H]1C(=O)O[C@@H]2[C@H]1OC(=O)[C@@H]2OC(C)=O	-2.82% (inactive)	–
Cc1ncc(CO)c(C=O)c1O	-8.84% (inactive)	–

Test: qHTS for Inhibitors of the Functional Ribonucleoprotein Complex (vRNP) of Lassa (LASV) Arenavirus: Viability assay - alamar blue signal for LASV Primary Screen (AID 1347083); also: nearly all actives have a fitted effect of over 80% in size
Conditions: cell viability, alamar blue fluorescence (LASV minigenome counter-screen); series mostly up to 57.5 µM; activity change, negative = reduced viability: at the top concentration

SMILES	activity change, negative = reduced viability	Potency
O=C(O)[C@@H]1CSCN1	5.12% (inactive)	–
OC1(c2ccc(Cl)cc2)CCNCC1	-1.55% (inactive)	–
CC(C)(C)NC[C@H](O)COc1cccc2c1CCCC2=O	10.8% (inactive)	–
O=C1CC[C@@H](C(=O)O)N1	-1.62% (inactive)	–
CN[C@@H]1[C@H](O)[C@H](NC)[C@H]2O[C@@]3(O)C(=O)C[C@@H](C)O[C@H]3O[C@@H]2[C@H]1O	2.42% (inactive)	–
O=S(=O)(O)c1ccc2nc(-c3ccccc3)[nH]c2c1	-1.93% (inactive)	–
NC(CO)(CO)CO	-2.04% (inactive)	–
NCCS(=O)(=O)O	–	inactive
O=C(NCC(O)CO)c1c(I)c(C(=O)NCC(O)CO)c(I)c(N(CCO)C(=O)CO)c1I (stereo unspecified)	-0.978% (inactive)	–
Cc1nc([N+](=O)[O-])cn1-c1ccc([N+](=O)[O-])cc1	13.2% (inactive)	–
CC(=O)N[C@@H](CC(C)C)C(=O)O	-1.9% (inactive)	–
CC(=O)OCC[N+](C)(C)C	–	inactive
CCN1CCC[C@H]1CNC(=O)c1c(OC)ccc(Br)c1OC	27.1% (inactive)	–
NS(=O)(=O)c1ccc(NC(=O)CCC(=O)O)cc1	-0.462% (inactive)	–
COC(=O)c1cc(Cl)ccc1NS(=O)(=O)C(F)(F)F	-14.8% (inactive)	–
CCC(Cc1c(I)cc(I)c(N)c1I)C(=O)O (stereo unspecified)	-5.28% (inactive)	–
Cn1nnc2c(C(N)=O)ncn2c1=O	–	inactive
CC(C)(C)NCC(O)COc1cccc2c1C[C@H](O)[C@H](O)C2 (stereo partly specified)	3.96% (inactive)	–
CCS(=O)(=O)CCn1c([N+](=O)[O-])cnc1C	-0.363% (inactive)	–

SMILES	activity change, negative = reduced viability	Potency
COc1ccc2[nH]cc(CCNC(C)=O)c2c1	–	inactive
CC(=O)c1ccc(S(=O)(=O)NC(=O)NC2CCCCC2)cc1	–	inactive
C[C@@H](CN1CC(=O)NC(=O)C1)N1CC(=O)NC(=O)C1	1.7% (inactive)	–
CCCNC(C)C(=O)Nc1ccccc1C (stereo unspecified)	–	inactive
Cc1ccc(O)c2ncccc12	-10.9% (inactive)	–
CC(C)=CCC[C@@](C)(O)[C@H]1CC=C(C)CC1	0.271% (inactive)	–
CC1(C)O[C@@H]2C[C@H]3[C@@H]4C[C@H](F)C5=CC(=O)C=C[C@]5(C)[C@@]4(F)[C@@H](O)C[C@]3(C)[C@]2(C(=O)CO)O1	4.61% (inactive)	–
Nc1cc(=O)[nH]c(N)n1	–	inactive
CN1C[C@@H]2C[C@H]1CN2c1cc2c(cc1F)c(=O)c(C(=O)O)cn2C1CC1	7.9% [at 24.7 µM] (inactive)	–
NS(=O)(=O)c1cc(Cl)c(Cl)c(S(N)(=O)=O)c1	2.26% (inactive)	–
NC(=O)NS(=O)(=O)c1ccc(Cl)cc1	-1% (inactive)	–
O=C(N/N=C/c1ccccc1O)c1ccncc1	-32.8% (inactive)	–
c1ccc2c(c1)CCCC2C1=NCCN1 (stereo unspecified)	–	inactive
COP(=O)(OC)OC(c1ccc(Cl)cc1)P(=O)(OC)OC (stereo unspecified)	11.3% (inactive)	–
CN/C(=C\[N+](=O)[O-])NCCSCc1csc(CN(C)C)n1	10.4% (inactive)	–
CC1(C)S[C@@H]2[C@H](NC(=O)C(c3ccccc3)S(=O)(=O)O)C(=O)N2[C@H]1C(=O)O (stereo partly specified)	4.94% (inactive)	–
COCCCN1CCC(NC(=O)c2cc(Cl)c(N)c3c2OCC3)CC1	1.83% (inactive)	–
CC(=O)O[C@@H]1C(=O)O[C@@H]2[C@H]1OC(=O)[C@@H]2OC(C)=O	-6.01% (inactive)	–
Cc1ncc(CO)c(C=O)c1O	5.94% (inactive)	–
